Measurements from article PMC5540273 (PLoS ONE, 2017).

What follows are molecules tested on T1, p38-beta. Details: concentration: 1 μM, replicates: in singlicate; n = 1.
T1 construct: gene MAPK11
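Further: KINOMEscan kinase panel screen.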

Row | SMILES | %Inh [%]
1 | Cl.Cn1ccc(-c2cccc(Nc3ccnc4cc(-c5nccs5)ccc34)c2)n1 [GW525701] | 0
2 | CNc1nccc(-c2c(-c3ccc(F)cc3)ncn2C2CCN(C)CC2)n1 [SB-222903] | 13
3 | CC(C)(C)OC(=O)NC1CCCN(c2cc(-c3ccc4c(N)n[nH]c4c3)nc(N)n2)C1 (stereo not drawn) [GSK2286096] | 0
4 | Clc1cccc(-c2nc(Nc3ccncc3)c3ccccc3n2)c1 [GW873004] | 0
5 | O=C(Nc1n[nH]c2nc(-c3ccco3)c(Br)cc12)c1ccc(CN2CCCC2)cc1.O=C(O)[C@H](O)[C@@H](O)C(=O)O [SB-742352] | 0
6 | FC(F)(F)c1ccc(-c2nn3ncccc3c2-c2ccnc(Nc3cccc(C(F)(F)F)c3)n2)cc1 [GW828205] | 0
7 | CC(C)N1CCC(n2cnc(-c3ccc(F)cc3)c2-c2ccnc(N)n2)CC1 [SB-223132] | 23
8 | Cn1ccc2ncnc(Oc3ccc(NC(=O)Nc4cccnc4)c(Cl)c3)c21 | 0
9 | Cc1ccc(NC(=O)c2cccc(C#N)c2)cc1-c1ccc(C(=O)Nc2ccncc2)cc1 [GSK1398463] | 9
10 | O=C(c1ccc(-c2cc(-c3c[nH]nc3-c3ccccn3)ccn2)cc1)N1CCCC1 [GW792479] | 20
11 | Cc1cc(N2CCC(NS(=O)(=O)c3ccc(F)cc3)CC2)nc(Nc2cccc(C#N)c2)n1.O=C(O)C(F)(F)F [GSK1653537] | 0
12 | O=C(Nc1ccccc1)Nc1ccc(Oc2ccc3nccn3n2)cc1 | 0
